Screens: PubChem BioAssay, National Center for Advancing Translational Sciences (NCATS)
This excerpt belongs to a sample that is enriched for hits.
TDP1 cell noCPT: qHTS for Inhibitors of human tyrosyl-DNA phosphodiesterase 1 (TDP1): qHTS in cells in absence of CPT; DT40 Tdp1-/- hTDP1 cells, no CPT, ATP luminescence, 48 h; 420,000 tested, 15% active; Potency, µM (titrated, usually from 46.2 µM), for inactives: at the highest dose activity change, negative = growth inhibition, hits mostly inhibitors; note: potency is the fitted concentration of half-maximal effect; nearly all actives have a fitted effect of over 55% in size
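Growth of hTDP1-complemented DT40 Tdp1-knockout cells is measured by ATP luminescence after at least 48 hr compound exposure at 37 °C, with DMSO substituting for the 20 nM CPT used in the parallel screen.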
HT1080-NT tox: qHTS for induction of synthetic lethality in tumor cells producing 2HG: qHTS for the HT-1080-NT fibrosarcoma cell line | 360,000 tested, 1.6% active | AID 686970, 2013 | Potency, µM (doses to about 46.1 µM), for inactives: top-dose activity, negative = less viability, hits mostly cytotoxic | HT-1080-NT fibrosarcoma viability, CellTiter-Glo ATP luminescence, 48 h;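 note: NT is the 2HG producing partner of a matched IDH1 knockdown line; potency is the fitted concentration of half-maximal effect; 0% = DMSO-treated cells and -100% = media-only wells without cells; nearly all actives have a fitted effect of over 55% in size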
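A 48-hour cytotoxicity screen used HT-1080-NT cells plated 2 hours before compound delivery. ATP-based CellTiter-Glo luminescence measured viability, normalized to DMSO and no-cell controls.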
DT40 TDP1 CPT: qHTS for Inhibitors of human tyrosyl-DNA phosphodiesterase 1 (TDP1): qHTS in cells in presence of CPT | chicken DT40 Tdp1-/-;hTDP1 cells + 20 nM CPT, ATP luminescence, 48 h | Potency, µM (doses to about 46.2 µM), for inactives: at the highest dose activity change, negative = growth inhibition, most hits filed as inhibitors | 420,000 tested, 12% active | AID 686979, 2013; note: potency is the fitted concentration of half-maximal effect; nearly all actives have a fitted effect of over 55% in size
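Cell growth measured by CellTiter-Glo luminescence after a minimum 48 h, 37 C compound exposure with 20 nM CPT in Tdp1-knockout DT40 cells stably expressing hTDP1, seeded 400/well; qHTS titration format.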
ALOX12 inh: Primary qHTS assay for inhibitors of human arachidonate 12S-lipoxygenase (ALOX12): Round 2. Polyunsaturated fatty acid lipoxygenase ALOX12 (Homo sapiens), P18054. purified 12hLO, xylenol orange hydroperoxide absorbance. Potency, µM (titrated, usually from 108 µM), without a hit: at the highest dose activity change, negative = inhibition, hits mostly inhibitors. 580,000 tested, 1.1% active. AID 1671190, 2021; note: potency is the fitted concentration of half-maximal effect
Target sequence (P18054 whole entry, looked up): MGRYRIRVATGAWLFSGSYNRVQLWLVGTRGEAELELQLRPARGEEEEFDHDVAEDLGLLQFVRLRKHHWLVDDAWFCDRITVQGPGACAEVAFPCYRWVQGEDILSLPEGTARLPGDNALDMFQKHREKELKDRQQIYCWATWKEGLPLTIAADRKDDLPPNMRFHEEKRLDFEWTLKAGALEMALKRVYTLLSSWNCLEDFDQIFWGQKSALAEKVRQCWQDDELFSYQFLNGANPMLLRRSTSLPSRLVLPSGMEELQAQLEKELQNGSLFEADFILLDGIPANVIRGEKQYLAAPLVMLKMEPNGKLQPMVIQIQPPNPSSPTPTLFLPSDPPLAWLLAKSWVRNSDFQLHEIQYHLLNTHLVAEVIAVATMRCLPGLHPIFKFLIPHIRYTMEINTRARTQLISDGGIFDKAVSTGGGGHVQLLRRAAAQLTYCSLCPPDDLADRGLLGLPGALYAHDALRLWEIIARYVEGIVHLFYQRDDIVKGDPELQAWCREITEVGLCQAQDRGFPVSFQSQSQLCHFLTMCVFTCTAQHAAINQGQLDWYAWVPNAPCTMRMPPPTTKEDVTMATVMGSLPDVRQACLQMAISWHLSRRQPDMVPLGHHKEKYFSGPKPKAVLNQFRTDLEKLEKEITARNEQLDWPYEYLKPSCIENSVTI
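Purified human 12hLO (150 nM final) in 25 mM Hepes, 0.01% Triton X-100, pH 7.0 was preincubated 15 min at room temperature with compound. Then 40 uM arachidonic acid was added, 30 min. Hydroperoxide was read by Fe-XO absorbance ratio 573/405 nm.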
HT1080 IDH1KD tx: qHTS for induction of synthetic lethality in tumor cells producing 2HG: qHTS for the HT-1080-IDH1KD cell line. Potency, µM (series often up to 46.1 µM), for the others: at the highest dose activity, negative = toxicity, most hits filed as cytotoxic. 360,000 tested, 2% active. HT-1080 IDH1 knockdown viability, ATP luminescence, 48 h;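 note: potency is the fitted concentration of half-maximal effect; 0% = DMSO wells and -100% = cell-free medium wells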
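Assay cells: HT-1080 with IDH1 knockdown, 750 per well, RPMI/5% FBS. Exposure: 48 h at 37 °C following 2 h pre-incubation. Read: CellTiter-Glo luminescence; fitted concentration-response, curve class assigned.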
IL-1B inflam inh: qHTS for Inhibitors of Inflammasome Signaling: IL-1-beta AlphaLISA Primary Screen; THP-1 LPS/ATP IL-1B secretion, AlphaLISA, 16 h; hits give low values; activity change, % at 57.5 µM; 360,000 tested, 4.7% active; AID 743279, 2014; in the data active = activity change below about -50%; inconclusive = mostly about -30% to -49%
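THP-1 cells pretreated 1 hr with compounds (up to 57.5 uM final), then stimulated with LPS (250 ng/mL final) plus ATP (1.25 mM final); secreted IL-1B measured by AlphaLISA after 16 hr, decreased signal indicating inhibition.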
* marks the source's active call; other numbers are inactive results; ? = inconclusive; . = no result given; ! = not active in a repeat; [ ] = dose if it differs, or a comment. Unless noted, calls come from the whole dose curve; as a rule, active = well fitted curve in the direction sought with a large enough effect; inconclusive = small, poorly fitted or top-dose-only effect, or another doubt; inactive = no such curve, though single readings can be large; an effect the other way counts as inactive or inconclusive. Unless noted, % is set by controls: 0 for no effect and ±100 for the full control effect.

SMILES	TDP1 cell noCPT	HT1080-NT tox	DT40 TDP1 CPT	ALOX12 inh	HT1080 IDH1KD tx	IL-1B inflam inh
CCc1ccc(CN(C)C(=O)CCc2nc3ccccc3n(-c3ccc(OC)cc3)c2=O)cc1	21µM*	-13%	16µM*	-15%	15µM*	-56*
Cc1ccc2[nH]c3c(c2c1)CCCC3NC(=O)CCl (stereo not drawn)	2.3µM*	1.3µM*	6.5µM*	.	9.2µM*	-100*
COc1ccccc1N(C)C(=O)Cc1noc2ccccc12	.	.	.	4%	.	.
CC(=O)C1CCCN(C(=O)c2ccc3oc(CCc4ccccc4)nc3c2)C1 (stereo not drawn)	?	-2%	?	32%	-8%	14
CCOC(=O)C(=NO)C1=CSC2=NNC(C)(C)N12	21µM*	-8%	?	5%	-17%	-1
CCN(C1CCCCC1)S(=O)(=O)c1ccc(S(=O)(=O)NCc2ccncc2)cc1	9.2µM*	?	7.3µM*	2%	?	?
CCOC(=O)C1CCN(C(=O)Cn2nc(C)n3nc(-c4ccc(OC)cc4)cc3c2=O)CC1	21µM*	2%	23µM*	-9%	0%	9
O=S1(=O)N=C(SCc2ccccc2)N(Cc2ccccc2)c2ccccc21	.	.	.	-18%	.	.
COc1ccc(OC(=O)c2cc(Cl)c(OC)c(Cl)c2)cc1	.	.	.	-45%	.	.
CCCNC(=O)C1(C)CCN(Cc2cc(C(F)(F)F)ccc2Cl)C1 (stereo not drawn)	15µM*	11%	23µM*	-6%	10%	40
COCCNC(=S)N/N=C(\C)c1cc2ccccc2o1	18µM*	18%	?	?	15%	12
COCCn1cc(C(=O)NCCc2ccc(S(N)(=O)=O)cc2)ccc1=O	.	.	.	8%	.	.
O=C(OCc1c(F)cccc1Cl)c1ccccc1Nc1ccccc1	.	.	.	5%	.	.
CCCN(CCC)CCCNC(=O)C1CCN(S(=O)(=O)c2cccc3nsnc23)CC1	6%	8%	8%	-4%	2%	1
CN(C)CCCN(C(=O)c1ccc(S(=O)(=O)N(C)C2CCCCC2)cc1)c1nc2ccc(Br)cc2s1	?	?	?	?	?	-83*
CCOc1cccc(/C=N/NC(=O)c2cccnc2)c1O	?	?	?	1%	5.2µM*	124
Cc1ccc(NC(=O)Cn2nc(-c3ccc(Cl)cc3)c3ccccc3c2=O)cc1	?	.	?	-16%	.	.
CCc1cccc2c1NC1(CCCC1)CC2C (stereo not drawn)	21µM*	17%	?	-22%	-1%	34
CCCCCCCCn1c(=O)c(C(=O)OC)c(N)c2ccccc21	3.3µM*	21µM*	1.3µM*	40%	16µM*	-95*
CCCCOc1ccc(-c2cn3ccccc3n2)cc1[N+](=O)[O-]	26µM*	-22%	?	-26%	?	-11
Cc1cc(C)cc(S(=O)(=O)N2CCN(c3nc(-c4cccs4)nc4ccccc34)CC2)c1	?	22%	?	.	17%	.
COc1ccc(CCNC(=O)c2cc(CC(C)C)on2)cc1OC	16µM*	6%	?	-3%	-1%	11
CCc1cc(C(=O)Nc2ccccc2C#N)cs1	.	.	.	0%	.	.
Cc1ccc(C)c(N2CCN(C(=O)COc3cc(=O)n(C)c4ccccc34)CC2)c1	?	2%	15µM*	-22%	-16%	-26
CCOc1cc(CNc2ccc(Br)cc2)cc(Br)c1OCC(=O)NC(C)(C)C	?	?	21µM*	-5%	?	-26
SMILES	TDP1 cell noCPT	HT1080-NT tox	DT40 TDP1 CPT	ALOX12 inh	HT1080 IDH1KD tx	IL-1B inflam inh
Cc1ccc(CNC(=O)C2CCCCC2)s1	.	.	.	-5%	.	.
CCOC(=O)C1=CNc2nncn2C1(O)C(F)(F)F (stereo not drawn)	.	.	.	-30%	.	.
COc1ccc(C(CNC(=O)c2ccc(-c3nc4ccccc4s3)o2)N2CCCC2)cc1 (stereo not drawn)	21µM*	?	23µM*	200%	-27%	-16
COc1ccc(NC(=O)CN(C)C(=O)COc2ccc3oc4c(c3c2)CCCC4)cc1	.	.	.	-18%	.	.
S=c1[nH]nc(-c2ccccc2)n1/N=C/c1cccc(Cl)c1	?	-11%	?	-21%	0%	18
O=C(Nc1nc(-c2cc3ccccc3o2)cs1)c1ccc(S(=O)(=O)N2CCCC2)cc1	2.3µM*	-21%	16µM*	-12%	?	-7
COCC(=O)NC1CCC12CCN(Cc1cccc(C)c1)CC2 (stereo not drawn)	.	.	.	25%	.	.
c1ccc(-c2nnc3ccc(N4CCCC4)nn23)cc1	?	16%	-25%	7%[57.4 µM]	0%	-29
CC(C)=CCC1=C(OCC(=O)O)C(=O)c2ccccc2C1=O	29µM*	?	23µM*	-30%	?	15
Cc1ccc(C(=O)C2CC(=O)Nc3c2c(C)nn3-c2ccc(Br)cc2)s1 (stereo not drawn)	.	.	.	-11%	.	.
COc1cc(/C=N/Nc2nncc3ccccc23)cc(OC)c1OC	12µM*	-5%	21µM*	34%	-4%	-30
COC(=O)c1cc(NS(=O)(=O)c2ccc3c(c2)OCCO3)ccc1Cl	.	.	.	0%	.	.
CCN(CC)S(=O)(=O)c1cccc(-n2c(O)c(C=Nc3ccccc3C(=O)O)c3ccccc3c2=O)c1	2.1µM*	?	4.1µM*	-28%	?	8
COc1ccc(Nc2ncnc3c2cnn3-c2cccc(C)c2)cc1OC	-13%	4%	?	-11%	15%	-17
